# Test results reported in the supplement of paper PMC11417369.
# In all, about 25,000 sequences were measured (“ln(normalized median fluorescence intensity)”: median about 9.7, highest 2% from about 11 on). For the sample, the highest values were picked, then their nearest neighbours and some sequences at random.
# Tested on: PfAP2-HC AP2 domain (GST-tagged)
# Assay: gcPBM binding intensity (ln(normalized median fluorescence intensity)); higher = stronger DNA binding
# Summary of the method: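 For binding intensity, the highest Masliner-normalised natural-log median intensity across replicate spots of either probe orientation was taken. Protein bound to the array was stained with Alexa488 anti-GST antibody and scanned at 488 nm. The protein, GST-tagged P. falciparum DNA-binding domains from E. coli at about 25 μg on average, had been applied for 1 h to an Agilent 4 × 180k array of primer-extended double-stranded 36-bp intergenic genomic probes and negative controls.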
row,Sequence,gcPBM binding intensity (ln)
1,AATAAAAAGAAACACACACACACACCCATATATATA [CACACA_site3589],11.5
2,AAAAAAAAAAAAAGCACACACACATATGCGTATATA [CACACA_site953],10.3
3,ATTGCATTTGTAGATAATACAATATGGATTGTTATA [CACACA_negctrl_site1749],9.44
4,CACGCGAACATACATACACACACATATATATATATG [CACACA_site7951],10.1
5,AATTCACATGTGAACTAAAAGAATATTATATATATA [CACACA_negctrl_site1632],9.55
6,TTTTTAAAATATTTAACACACAATTTTAATGCATAA [CACACA_site6036],9.61
7,TATATGCTATAATATACACACATACCTATATTTATA [CACACA_site6383],9.94
8,AACAAAAAAACAAACACACACACACCCATATATATA [CACACA_site3652],10.6
9,TAAAAAAAAACAGAAACACACATTATTCATATATAT [CACACA_site2049],10.2
10,CGCACACGCAGACACACACACACATATAAATAAATA [CACACA_site7101],10.8
11,TTTTTTTTTTTGGTTACACACATTTGTATATTCTCA [CACACA_site134],9.89
12,AATAATAATGCTTTAACTTTGTTGTTATTTAGAATA [CACACA_negctrl_site1144],9.44
13,ACAATATGTATATATATATATATGCAAATGTATAAA [CACACA_negctrl_site53],9.78
14,GATATGGAATATATGTGTACATATATATATATTATA [XGTACX_site1724],9.77
15,TAGACTCCCAGACACACACACACACCCATATAATAT [CACACA_site593],10.5
16,AAAAAAAAAAAAAAAACACACATACACCCAGACACA [CACACA_site5807],11.3
17,ATAATTTGGAAACACACACACACACCCACATATATA [CACACA_site2286],10.5
18,AACCACAGACATATAACACACATATACAATATATAT [CACACA_site5142],10.4
19,ATATATATGTATATAACATGCAACATTTAATAATAA [TGCATGCA_site1018],9.85
20,TAAATAAATACATACACACACATACAGATATATATA [CACACA_site5690],10.5
21,AAAAAAAAAAAATACACACAAACACAAATTAAATAA [CACACA_site3809],10.3
22,CAAAAAAAATAAAACACACACACAAAAAAATAAAAA [CACACA_site466],10.7

row,Sequence,gcPBM binding intensity (ln)
1,CACAAACACCCAAACACACACACACCGACATACATA [CACACA_site4410],11.1
2,TATACCTATAGACACACACACATAAATAGATATATA [CACACA_site6748],11.1
3,ATAATATGAAAACACACACACACACTAATAAAAAAA [CACACA_site8617],11.5
4,CATATACACGAACACACACACATATATATATATATA [CACACA_site4437],10.5
5,AGAACAATTCTGTGGTGTACCAAAAAAAATTTAATT [XGTACX_site8082],9.8
6,TTTTCTAAAGTAAGTTAAGATATGCAAAAAAAAGAA [GTGCAC_negctrl_site242],9.62
7,CGCGCACCCAGACACACACACACACCGATATATATA [CACACA_site8687],10.9
8,AAATTTATGAACCTAGTGCAGAAATTAAAAAGATGA [GTGCAC_site9396],9.54
9,TTTAAAAAAAAAAAAAAAAATTAAATGAATTATTAA [CACACA_negctrl_site1121],8.95
10,GAATAATATGGACATACACACATATACATACATATA [CACACA_site2114],10.1
11,TAGGAAAAGAAAAGCACACACATAAATAGATATATA [CACACA_site6382],10.3
12,TATACACATAGACACACACACATACACGCACATACA [CACACA_site6908],10.7
13,TATAAATACAGATACACACACACACCGATATATATA [CACACA_site5271],10.4
14,AATAAATATAAAAATGCACACACACTAATAAAAAAA [CACACA_site8201],11.4
15,CATATATAATAATATTGTACATATATAATAATAATA [XGTACX_site3338],9.69
16,AAAAATATAAACTGCACACACACAAAAAAAGAAAAA [CACACA_site648],10.8
17,AATATAAACACAAACACACACATATATATATATATA [CACACA_site4307],10.1
18,ATAAATACTAGGCACACACACATATATATATATATA [CACACA_site2080],10.4
19,AATATAAATAAAAACACACACACACCCATATATATA [CACACA_site2267],11.3
20,CTCATTTTTGTACAGGTGCACTTATCGTTACACTAT,9.93
21,AAATGTAAATTTATCCGTACATATATATATTTATAT [XGTACX_site7024],9.73
22,GAAAAATTAAAACCTACACACACATTTAAAAAAAAA [CACACA_site9005],11

row,Sequence,gcPBM binding intensity (ln)
1,ATATATATTTAAACTACACACGCATATCTTAGAAAT [CACACA_site8348],10.1
2,TATAACTTTTTTAATACACACAAATATTTATTTATA [CACACA_site7425],9.61
3,GTTATATAAAAATATTGTACATTCTATATAAAGTCA [XGTACX_site4418],9.47
4,AATTTCAAATTGTATGTGCACATGTAGAAGTACTTT,9.85
5,AAGGATATAAAAAAACGTACGTACGATAATATAATT [XGTACX_site1292],9.86
6,AAAAAAATGAAACACACACACACATATATATATATA [CACACA_site1043],10.4
7,ATAGATATAACATATGCATGTAAAATATAACCACTC [TGCATGCA_site60],9.97
8,TTATTTATCAAAAAATGTACAAAAATATATAAACAA [XGTACX_site940],9.6
9,ATATAGTATAATAAAAGTACATTTTGATTTTTTCTC [XGTACX_site1797],9.61
10,AAAAAAAAAAAAAACACACACACAAAATAAACAAAC [CACACA_site2720],10.8
11,AAAAAATTAAAAATACGTACATATATACATATATAT [XGTACX_site4621],9.71
12,AGATAGCTATTAAAAAGTACAAAAAAATATATATAT [XGTACX_site6289],9.71
13,TGGAAAAATAGGCACACACACATATATACATATATA [CACACA_site1297],10.5
14,AACAAATACAGACACACACACACACTAATAAAAAAA [CACACA_site8067],11.6
15,TAAAGTATTACAACCACACACACACCGATATATTAT [CACACA_site9382],10.8
16,CTATTTCATGGACACACACACACAAACAAACATATA [CACACA_site4696],11.1
17,AAAAAAGAAAAAAGGACACACATAAATATACACCCG [CACACA_site5590],10.2
18,ATAATGAAAAGGAACATACACACCCCATATAAATAT [CACACA_site3442],10.3
19,AAAAATAAAGGATATACACACTAATTATATATATAT [CACACA_site5550],9.91
20,AACATAATTAAAAATTGTACAGAATTTCAATCGAAA [XGTACX_site7542],9.62
